According to the supplement of paper PMC8975748:
Counter-ions that a name gives are not always drawn.

System: Saccharomyces cerevisiae BY4741 SeMeCo community
Test: z-score of subpopulation abundance vs DMSO median, subpopulation auxotrophic for HL; higher = larger share of this subpopulation than in DMSO controls
Conditions: 10 µM; 24 h; SM minimal medium; subpopulation (auxotrophy): HL
How it was run: (§1)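 Scoring was based on each subpopulation's abundance, expressed as a z-score against the vehicle-well median. A Saccharomyces cerevisiae BY4741 community with four plasmids, each restoring one auxotrophy and encoding a distinct fluorescent protein, was pre-grown overnight to OD600 1.0, diluted to 0.3, and added at 70 µl to 384-well plates acoustically predosed with library drugs (10 µM final). It then grew 24 h in minimal SM medium before paraformaldehyde fixation and automated confocal microscopy, with single-auxotroph fluorescent strains setting thresholds and autofluorescence correction.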

SMILES | z-score of subpopulation abundance
OC(c1ccccc1)(c1ccccc1)C12CC[N+](CCOCc3ccccc3)(CC1)CC2 [Umeclidinium bromide] | -0.7
OCc1ccccc1O[C@@H]1O[C@H](CO)[C@@H](O)[C@H](O)[C@H]1O [Salicin] | -0.58
CN(C)CCc1c[nH]c2ccc(Cn3cncn3)cc12 [Rizatriptan Benzoate] | 0.75
OCCN(CCO)c1nc(N2CCCCC2)c2nc(N(CCO)CCO)nc(N3CCCCC3)c2n1 [Dipyridamole] | 6.01
Cn1nnnc1SCC1=C(C(=O)O)N2C(=O)[C@@H](NC(=O)[C@H](OC=O)c3ccccc3)[C@H]2SC1 [Cefamandole nafate] | 0.65
CC(=O)[C@@]1(O)CC[C@H]2[C@@H]3C[C@H](C)C4=CC(=O)CC[C@]4(C)[C@H]3CC[C@@]21C [Medroxyprogesterone] | 0.3
CC[N+](CC)(CC)CC [Tetraethylammonium bromide] | -0.73
CCC1(c2ccccc2)C(=O)NCNC1=O [Primidone] | -0.36
CCCCOc1cc(C(=O)OCCN(CC)CC)ccc1N [Oxybuprocaine HCl] | 0.21
C[N+]1(C)[C@@H]2CC[C@H]1C[C@@H](OC(=O)C(O)c1ccccc1)C2 (some centres undefined) [Homatropine Methylbromide] | -0.55

System: Saccharomyces cerevisiae BY4741 SeMeCo community
Test: z-score of subpopulation abundance vs DMSO median, subpopulation auxotrophic for HLU; higher = larger share of this subpopulation than in DMSO controls
Conditions: 10 µM; 24 h; SM minimal medium; subpopulation (auxotrophy): HLU
How it was run: as §1

SMILES | z-score of subpopulation abundance
CC(C)NC(=N)NC(=N)Nc1ccc(Cl)cc1 [Proguanil] | -0.46
Nc1nc(O)c2ncn(CCC(CO)CO)c2n1 [Penciclovir] | -0.33
C=CC(C)(O)CCC=C(C)C (centres undefined) [Linalool] | -0.06
O=C(N[C@H](CO)[C@H](O)c1ccc([N+](=O)[O-])cc1)C(Cl)Cl [Chloramphenicol] | -0.24
CCCN1CCCC[C@H]1C(=O)Nc1c(C)cccc1C [Ropivacaine] | -0.32
Cc1onc(-c2ccccc2)c1-c1ccc(S(N)(=O)=O)cc1 [Valdecoxib] | -0.52
CN1[C@@H]2CC[C@H]1C[C@@H](OC(=O)c1c[nH]c3ccccc13)C2 [Tropisetron] | 1.41
CC[C@H]1OC(=O)[C@H](C)[C@@H](O[C@H]2C[C@@](C)(OC)[C@@H](O)[C@H](C)O2)[C@H](C)[C@@H](O[C@@H]2O[C@H](C)C[C@H](N(C)C)[C@H]2O)[C@](C)(O)C[C@@H](C)/C(=N\OCOCCOC)[C@H](C)[C@@H](O)[C@]1(C)O [Roxithromycin] | 0
COc1ccccc1N1CCN(CCCNc2cc(=O)n(C)c(=O)n2C)CC1 [Urapidil HCl] | -0.11
O=C(O)c1cc(-c2ccc(F)cc2F)ccc1O [Diflunisal] | -0.75
C=C[C@H]1CN2CC[C@H]1C[C@H]2[C@H](O)c1ccnc2ccc(OC)cc12 [Quinine HCl Dihydrate] | -0.42
Cc1nc(=O)c2cc(CN(C)c3ccc(C(=O)N[C@@H](CCC(=O)O)C(=O)O)s3)ccc2[nH]1 [Raltitrexed] | -0.94
CC(C)Cc1ccc(C(C)C(=O)O)cc1 (centres undefined) [Ibuprofen Lysine] | -1.49
CN(C)CCc1c[nH]c2ccc(C[C@H]3COC(=O)N3)cc12 [Zolmitriptan] | 0.09
C[C@]12CC[C@@H]3c4ccc(O)cc4C[C@@H](CCCCCCCCC[S+]([O-])CCCC(F)(F)C(F)(F)F)[C@H]3[C@@H]1CC[C@@H]2O (some centres undefined) [Fulvestrant] | 1.48
COc1ccc(NS(=O)(=O)c2ccc(N)cc2)nn1 [Sulfamethoxypyridazine] | -0.41
CNCCCN1c2ccccc2CCc2ccccc21 [Desipramine Hydrochloride] | -0.62
Oc1ccc([C@H]2COc3cc(O)ccc3C2)cc1 [Equol] | 0
Cc1[nH]c(=O)c(C#N)cc1-c1ccncc1 [Milrinone] | -0.86
Cc1ccc(O)c([C@H](CCN(C(C)C)C(C)C)c2ccccc2)c1 [Tolterodine tartrate] | 0.29
CCN(CC)CCOC(=O)c1ccc(N)cc1 [Procaine] | -1.15
O=C(O)c1cc(/N=N/c2ccc(O)c(C(=O)O)c2)ccc1O [Olsalazine Sodium] | -1.31
CCC(C)(Oc1ccc(C2(c3ccc(OC(C)(CC)C(=O)O)cc3)CCCCC2)cc1)C(=O)O (centres undefined) [Clinofibrate] | 0.73
CN(C)[C@@H]1C(=O)C(C(N)=O)=C(O)[C@@]2(O)C(=O)C3=C(O)c4c(O)ccc(Cl)c4[C@@H](O)[C@H]3C[C@@H]12 [Demeclocycline HCl] | -0.4
